# Laboratory results taken from the supplement of paper PMC3334620.
# In all, about 33,000 sequences were measured (“E-score (-0.5 to 0.5)”: median about -0.013, highest 2% from about 0.3 on). For the sample, the highest values were picked, then their nearest neighbours and some sequences at random.
# Molecular target: T1, Msn1 (UniProt P22148)
# T1 sequence: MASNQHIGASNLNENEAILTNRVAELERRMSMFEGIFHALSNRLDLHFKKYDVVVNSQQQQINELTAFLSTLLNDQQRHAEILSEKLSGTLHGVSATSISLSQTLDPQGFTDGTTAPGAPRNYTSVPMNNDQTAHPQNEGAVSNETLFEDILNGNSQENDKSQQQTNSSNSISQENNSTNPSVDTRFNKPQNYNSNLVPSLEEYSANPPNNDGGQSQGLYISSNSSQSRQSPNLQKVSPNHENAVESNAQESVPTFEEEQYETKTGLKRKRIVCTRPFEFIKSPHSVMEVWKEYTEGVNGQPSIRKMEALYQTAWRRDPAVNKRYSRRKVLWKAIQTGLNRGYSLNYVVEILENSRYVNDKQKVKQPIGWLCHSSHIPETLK
# Assay: PBM E-score (8-mer binding enrichment) (E-score (-0.5 to 0.5)); higher = stronger / more preferred TF binding
# Conditions: protein concentration: 200 nM; construct: GST-full length
# Procedure, shortened: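 For each ungapped eight-base word taken together with its reverse complement, the Universal PBM Analysis Suite assigned an E-score. Binding data came from GST-tagged yeast transcription factors, applied at about 100-200 nM, on universal all-10-mer Agilent arrays made double-stranded by primer extension. Fluorescent anti-GST marked bound protein, and scans were normalised with masliner.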
row,Sequence,PBM E-score
1,AAAACGCC,0.045
2,ACAAAATC,0.352
3,ATAGCACA,-0.0389
4,AAATATGC,-0.0194
5,CAATTCAG,0.0996
6,ACGAAGCT,-0.0736
7,AACAAAGC,-0.00117
8,ACGGACAG,0.175
9,GTCCTACA,0.385
10,CAGCGAAG,-0.193
11,AATATGTG,0.181
12,ACACAAGC,0.0155
13,CTTTGTAA,0.168
14,ACCTAAAA,0.0426
15,GATACAAC,0.212
16,CGGTACAA,0.311
17,ACGTGCCT,-0.148
18,ACATATGA,0.311
19,AGCGAATG,-0.207
20,CATCTCGA,0.149
21,CCTAGACA,0.0613
22,AATTAGTG,0.33
23,ATCGTGCC,0.0402
24,GAGTAATC,-0.128
25,GCATGTAC,0.291

row,Sequence,PBM E-score
1,CAGGACGC,0.00853
2,CACCAACG,0.185
3,CAGGTCTC,-0.00322
4,AGCGGCAG,-0.149
5,GTACAAAA,0.416
6,CGTTGCAG,-0.0934
7,CGAGGGCG,-0.271
8,CAGGACAC,0.407
9,CCTGTCCA,0.156
10,GCGCTAGC,-0.0831
11,CTTTGTCC,0.485
12,AAATGGAA,0.131
13,AAAGTCCT,0.427
14,ACATATTC,0.34
15,CAGCACTG,-0.226
16,TACAGAGA,-0.0201
17,ATGGACAT,0.484
18,GAAAGTGC,-0.0805
19,AATTTTGC,0.0375
20,ATCGGACA,0.369
21,GGGGCCAC,-0.325
22,ATATTAAA,0.344
23,GAATGTAC,0.342
24,AGCCTTCC,-0.323
25,GAGTACAA,0.262

row,Sequence,PBM E-score
1,TCACATAA,-0.0221
2,AGGTCCGG,0.041
3,ACGATGTA,0.00548
4,TTAGATAA,0.0312
5,GGTCCGAA,0.128
6,AATAGCTG,-0.128
7,CTGGAGTC,-0.182
8,CAGTCACG,-0.198
9,ACATACAT,0.309
10,ACAAATTG,0.301
11,GGCAGCGA,-0.245
12,TACCGGGA,0.148
13,TATTGTGA,0.0467
14,AGGTCACC,-0.0357
15,AACGGGTC,-0.155
16,GGTGGACA,0.325
17,AGGACTAT,-0.131
18,CCAAGGAC,0.16
19,GGACACAC,0.382
20,ATGTCACC,0.303
21,AAGTCCGG,0.22
22,GAGGACAA,0.466
23,AGGGACGA,0.261
24,ATGACATC,0.349
25,AGTCAGAA,-0.0729

row,Sequence,PBM E-score
1,GGATGGAC,0.178
2,CTGTACAG,0.0843
3,ATGTGCTC,0.0447
4,CTCCGACA,0.174
5,CAGGGACC,-0.273
6,ACGAGGAC,0.324
7,GACATGAC,0.335
8,GCTTCTTA,-0.0464
9,TAGGCAAA,0.0155
10,ATATCCGG,0.11
11,ACGACATG,0.364
12,CATGGAGA,-0.00044
13,CTGAGAAG,-0.24
14,ATGTCCTG,0.487
15,TACGGACA,0.44
16,GGAGACAC,0.0421
17,CATTGTCA,0.158
18,CTGTACAA,0.161
19,ATAGACCA,-0.0849
20,AATGTTTC,0.105
21,CCCTGCAG,-0.245
22,GGAGCTCA,-0.0253
23,AAAAGTAA,0.25
24,GGTTTGCA,-0.172
25,CTGACACA,0.0572

row,Sequence,PBM E-score
1,GACGTTAC,0.0854
2,CTCTTAGC,-0.0929
3,AATACTCT,0.0619
4,GATGGAGC,-0.185
5,AATTTTGA,0.161
6,ACGACAAA,0.435
7,ACTGGACA,0.374
8,ACGACAGG,0.0905
9,CGGACACG,0.338
10,GAGTTCCC,0.0462
11,AAAAGACG,0.135
12,AAGCTGGT,-0.026
13,CGACATCA,0.125
14,AAACAAAC,0.192
15,CTACAATA,0.0926
16,CCAAATAG,-0.0591
17,ATTTCTCG,0.255
18,GCAGAGGC,-0.241
19,AGTAAAAC,-0.0534
20,CAGGCGGA,0.223
21,ACGGGAGG,-0.268
22,AAGGTCGT,-0.0332
23,CAGGTTGC,0.0156
24,CCTGGACC,0.0101
25,AACAATCC,0.136

row,Sequence,PBM E-score
1,CCCTTACC,-0.181
2,GGTGTCCA,0.352
3,CAAGGACA,0.484
4,CGTCACAA,0.137
5,CTACAATC,0.0383
6,CAAAGTTG,0.101
7,CCGTTGTA,0.187
8,TACAAACA,0.301
9,GGACATCA,0.396
10,AACAGTAG,-0.0756
11,TCGGACCA,0.12
12,TAGCGTCA,-0.0365
13,AACTGCCC,-0.105
14,CCGACCCC,-0.354
15,ATTTGCCC,0.0584
16,AGAGATCG,-0.0703
17,AGAGGTCG,-0.105
18,TACGGGGA,-0.11
19,CTGGCAGC,-0.271
20,GCGGGGCA,-0.147
21,GCACATAA,-0.0366
22,TCACTAGA,0.0764
23,CCGGCTAG,-0.141
24,ATGTGTCC,0.438
25,GTGCCTGA,-0.25

row,Sequence,PBM E-score
1,ACGGACAT,0.473
2,ATGTACTA,0.233
3,AAGTGTCG,0.126
4,GGAGACCA,-0.0845
5,CCCTAGTA,-0.0771
6,ATTAGGAA,-0.00879
7,CCGAAAAC,0.0665
8,CAATTGTG,-0.00904
9,CGTCTAAA,-0.0424
10,ATATTGTG,-0.00984
11,AGTATTGG,-0.0788
12,AATCGAAT,0.047
13,AATGAGAG,-0.161
14,GCATTGAA,-0.0579
15,GAAGTAGC,-0.206
16,AAATGACA,0.278
17,CGCATGTC,0.426
18,ATTTGGAG,-0.0358
19,AGGACAAT,0.483
20,CTATTGTC,0.288
21,ATGAGTGA,0.12
22,AGGGACCA,-0.188
